# From PubChem BioAssay (NCATS)
# Values joined by “and” are separate entries in the source; they are usually repeats but may differ in a detail not shown here. Equal values may be shown once. Inconclusive results are not listed. More than one record can exist for a structure, and the calls need not agree. Active and inactive are the calls of the source. Unless noted, the call rests on the fitted dose curve; in most records, active means well fitted curve in the direction sought with a large enough effect in the repeat runs; inconclusive means weak or mixed curves; inactive means no such curve, though single readings can be large; an effect the other way counts as inactive or inconclusive.
# Legend:
# [1] = target: Cytochrome P450 2C9 (Homo sapiens) (UniProt P11712); assay: Cytochrome P450 family 2 subfamily C member 9 (CYP2C9) small molecule antagonists: luciferase biochemical (cell-free) qHTS assay (AID 1645842); further: nearly all actives have a fitted effect of over 55% in size; on activity change, negative = inhibition: on the % scale 0 is the no-effect control and ±100 the full control effect
# Sequence of Cytochrome P450 2C9 (Homo sapiens) (P11712 whole entry, looked up): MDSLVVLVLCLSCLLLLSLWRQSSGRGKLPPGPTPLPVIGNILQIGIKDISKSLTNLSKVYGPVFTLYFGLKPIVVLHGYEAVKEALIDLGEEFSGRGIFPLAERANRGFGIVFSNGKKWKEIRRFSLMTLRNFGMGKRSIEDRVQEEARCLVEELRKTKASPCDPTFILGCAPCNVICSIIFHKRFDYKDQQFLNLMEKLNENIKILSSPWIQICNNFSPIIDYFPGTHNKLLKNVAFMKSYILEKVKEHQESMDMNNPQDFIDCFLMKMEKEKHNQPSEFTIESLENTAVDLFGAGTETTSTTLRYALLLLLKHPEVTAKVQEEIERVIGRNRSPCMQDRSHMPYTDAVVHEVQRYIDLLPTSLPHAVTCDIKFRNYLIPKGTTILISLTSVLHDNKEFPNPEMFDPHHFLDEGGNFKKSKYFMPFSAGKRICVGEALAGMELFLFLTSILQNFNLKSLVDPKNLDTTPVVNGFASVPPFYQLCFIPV
# How it was run: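 Luminescence, after 20 min with luciferin detection reagent, reflected CYP2C9 turnover during a 1 h NADPH-driven reaction at 37C. Enzyme-substrate mix contained 0.4% bovine serum albumin and was preincubated with compound 10 min at room temperature.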
# [2] = Primary qHTS for inhibitors of nuclear receptor binding SET domain protein 2 (NSD2) in an isogenic RCH-ACV NSD2 p.E1099K mutant (9B) (AID 1645876; active means well fitted curve in the direction sought with a large enough effect; an effect the other way counts as inactive or inconclusive; further: nearly all actives have a fitted effect of over 70% in size)
# [3] = Primary qHTS for inhibitors of nuclear receptor binding SET domain protein 2 (NSD2) in an RCH-ACV wild type WT cells (2C) (AID 1645877; active means well fitted curve in the direction sought with a large enough effect; an effect the other way counts as inactive or inconclusive; further: nearly all actives have a fitted effect of over 70% in size)
# [4] = target: Cytochrome P450 3A4 (Homo sapiens) (UniProt P08684); assay: Cytochrome P450 family 3 subfamily A member 4 (CYP3A4) small molecule antagonists: luciferase qHTS assay (AID 1645841); further: nearly all actives have a fitted effect of over 45% in size
# Sequence of Cytochrome P450 3A4 (Homo sapiens) (P08684 whole entry, looked up): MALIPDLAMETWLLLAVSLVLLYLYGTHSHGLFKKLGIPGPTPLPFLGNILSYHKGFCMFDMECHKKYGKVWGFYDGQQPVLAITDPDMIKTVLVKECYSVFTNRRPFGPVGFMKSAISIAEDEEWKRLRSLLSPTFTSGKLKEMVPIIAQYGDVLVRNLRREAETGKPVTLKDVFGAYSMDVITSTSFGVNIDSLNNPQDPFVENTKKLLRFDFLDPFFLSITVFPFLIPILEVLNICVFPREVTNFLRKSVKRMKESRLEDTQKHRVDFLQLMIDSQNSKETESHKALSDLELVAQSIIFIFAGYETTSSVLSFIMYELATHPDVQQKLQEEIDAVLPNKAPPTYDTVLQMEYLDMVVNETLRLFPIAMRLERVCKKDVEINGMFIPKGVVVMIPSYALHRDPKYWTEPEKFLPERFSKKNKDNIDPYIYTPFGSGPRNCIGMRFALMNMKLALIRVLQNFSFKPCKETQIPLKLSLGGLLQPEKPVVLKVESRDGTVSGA
# How it was run: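 P450-Glo CYP3A4 enzyme with proluciferin substrate was preincubated with DMSO-dissolved compounds for 10 min at room temperature. NADPH regeneration solution started a 1 h reaction. Detection reagent stopped it, and luminescence was read after 20 min.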
# [5] = target: Catechol O-methyltransferase (Homo sapiens) (UniProt P21964); assay: Confirmatory Screen for Target Class Profiling of Small Molecule Inhibitors of Methyltransferases (AID 1745852; calls by dose curve; on activity change, negative = inhibition: on the % scale 0 is the no-effect control and ±100 the full control effect); conditions: MTase-Glo luminescence, SAH detection, recombinant enzyme; measured here: COMT max response; stronger effect = lower value
# Sequence of Catechol O-methyltransferase (Homo sapiens) (P21964 whole entry, looked up): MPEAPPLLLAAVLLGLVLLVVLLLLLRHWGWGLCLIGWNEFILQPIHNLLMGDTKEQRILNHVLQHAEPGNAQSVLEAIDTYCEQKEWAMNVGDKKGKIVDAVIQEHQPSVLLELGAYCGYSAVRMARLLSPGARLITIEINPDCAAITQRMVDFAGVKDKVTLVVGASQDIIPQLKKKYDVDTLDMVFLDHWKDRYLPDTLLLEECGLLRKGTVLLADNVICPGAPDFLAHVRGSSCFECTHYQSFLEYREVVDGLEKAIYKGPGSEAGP
# [6] = target: Guanidinoacetate N-methyltransferase (Homo sapiens) (UniProt Q14353); assay: as above; conditions: activity change, negative = inhibition: at 57.3 µM (top of the series) unless noted
# [7] = target: Nicotinamide N-methyltransferase (Homo sapiens) (UniProt P40261); assay: as above; conditions: MTase-Glo luminescence, SAH detection, recombinant enzyme; measured here: NNMT max response; stronger effect = lower value
# Sequence of Nicotinamide N-methyltransferase (Homo sapiens) (P40261 whole entry, looked up): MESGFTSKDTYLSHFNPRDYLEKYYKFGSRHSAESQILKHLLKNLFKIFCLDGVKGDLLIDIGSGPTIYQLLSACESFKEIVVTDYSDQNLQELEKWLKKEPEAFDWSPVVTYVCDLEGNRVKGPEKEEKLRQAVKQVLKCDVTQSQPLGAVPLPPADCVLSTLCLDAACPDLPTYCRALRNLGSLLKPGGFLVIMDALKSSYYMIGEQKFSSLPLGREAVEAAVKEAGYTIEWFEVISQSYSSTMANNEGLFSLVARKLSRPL
# [8] = target: Phenylethanolamine N-methyltransferase (Homo sapiens) (UniProt P11086); assay: as above; conditions: MTase-Glo luminescence, SAH detection, recombinant enzyme; measured here: PNMT max response; stronger effect = lower value
# Sequence of Phenylethanolamine N-methyltransferase (Homo sapiens) (P11086 whole entry, looked up): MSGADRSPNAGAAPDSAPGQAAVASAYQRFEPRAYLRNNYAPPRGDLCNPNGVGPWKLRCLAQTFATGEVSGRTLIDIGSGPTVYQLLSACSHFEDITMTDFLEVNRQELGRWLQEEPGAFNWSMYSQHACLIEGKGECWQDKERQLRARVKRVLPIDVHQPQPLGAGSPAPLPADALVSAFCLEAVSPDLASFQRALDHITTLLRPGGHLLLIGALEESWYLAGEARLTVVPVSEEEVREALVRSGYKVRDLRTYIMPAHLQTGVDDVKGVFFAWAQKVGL
# [9] = target: N-terminal Xaa-Pro-Lys N-methyltransferase 1 (Homo sapiens) (UniProt Q9BV86); assay: Confirmatory qHTS for Inhibitors of N-terminal methyltransferase 1 (NTMT1): MTaseGlo Assay (AID 1645874; active means well fitted curve in the direction sought with a large enough effect; an effect the other way counts as inactive or inconclusive; further: nearly all actives have a fitted effect of over 65% in size;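 on activity change, negative = inhibition: luminescence from SAH made as NTMT1 methylates SPKRIA peptide using SAM; 0% = DMSO control and -100% = no-enzyme control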)
# Sequence of N-terminal Xaa-Pro-Lys N-methyltransferase 1 (Homo sapiens) (Q9BV86 whole entry, looked up): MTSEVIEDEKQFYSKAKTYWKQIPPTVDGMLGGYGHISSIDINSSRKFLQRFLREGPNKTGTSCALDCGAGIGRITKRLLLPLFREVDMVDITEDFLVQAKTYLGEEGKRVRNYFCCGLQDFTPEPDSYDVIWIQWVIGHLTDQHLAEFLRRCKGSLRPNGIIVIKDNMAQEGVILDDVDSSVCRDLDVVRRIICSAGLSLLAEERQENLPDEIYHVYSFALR
# How it was run: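 Preincubation of NTMT1 (125 nM) plus SAM (100 uM) with test compounds lasted 15 min; methylation of 1 uM SPKRIA then proceeded 30 min in the dark at room temperature. Luciferase signal reported SAH produced.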
# Potency means the concentration at half of the fitted maximal effect.
structure (smiles),measurement,setting,value
C(#Cc1cccc(CN2CCOCC2)c1)CCN1CCCCC1,Potency,[1],inactive
same,Potency,[2],inactive
same,Potency,[3],inactive
COCCN(C)Cc1ccc2nc3sc(C(=O)N(C)C4CCCCC4)cn3c2c1,Potency,[4],inactive
same,Potency,[2],inactive
same,Potency,[3],inactive
same,activity,[5],-4.7%
same,"activity change, negative = inhibition",[6],0%
same,activity,[7],1.46%
same,activity,[8],-2.94%
CCCCC(C)(O)C/C=C/[C@H]1[C@H](O)CC(=O)[C@@H]1CCCCCCC(=O)OC (stereo partly drawn),Potency,[1],2.68 µM (active)
CO[C@@H](Cc1ccc(OCCc2nc(-c3ccccc3)oc2C)c2ccsc12)C(=O)O,Potency,[1],26.8 µM (active)
same,Potency,[2],inactive
same,Potency,[3],inactive
Cc1cccc(-c2[nH]c(CNc3ccccc3F)nc2-c2ccc3ncnn3c2)n1,Potency,[1],21.3 µM (active)
COC(=O)C1=C(C#N)NC(C)=C(C(=O)OC(C)C)C1c1cccc([N+](=O)[O-])c1 (stereo not drawn),Potency,[1],1.07 µM (active)
Nc1nc(N)c2nc(CNc3ccc(C(=O)N[C@@H](CCC(=O)O)C(=O)O)cc3)cnc2n1,Potency,[4],inactive
same,Potency,[1],inactive
O=C1C[C@@H](c2ccc(O)cc2)Oc2cc(O)ccc21,Potency,[1],12 µM (active)
CNC(=O)O[C@H]1COc2ccc(N3CCN(C4COC4)CC3)cc2[C@@H]1NC(=O)c1ccc(F)cc1,Potency,[1],inactive
same,Potency,[2],inactive
same,Potency,[3],inactive
O=C(O)c1ccc(CCCc2ccc(OCCc3ccc(F)cc3)cc2)o1,Potency,[1],inactive
COc1cc(NC(=O)c2ccccn2)ccc1Cl,Potency,[1],23.9 µM (active)
same,Potency,[2],inactive
same,Potency,[3],inactive
O=C(c1ccc(C#Cc2cccc(F)c2)cn1)N1CC2CC2C1 (stereo not drawn),Potency,[1],23.9 µM (active)
same,Potency,[2],inactive
same,Potency,[3],inactive
COc1c(C)c(C(=O)c2ccc(N)c(C(=O)O)c2)n2ccccc12,Potency,[1],12 µM (active) and 10.7 µM (active)
same,Potency,[9],inactive
same,Potency,[2],inactive
same,Potency,[3],inactive
O=S(=O)(Nc1ccc(C(O)(C(F)(F)F)C(F)(F)F)cc1)c1cccs1,Potency,[1],1.9 µM (active)
COc1cc2c(Nc3ccc(Cl)c(Cl)c3F)ncnc2cc1OCC1C[C@@H]2CN(C)C[C@@H]2C1 (stereo partly drawn),Potency,[4],inactive
same,Potency,[9],15.1 µM (active)
same,Potency,[2],2.95 µM (active)
same,Potency,[3],2.63 µM (active) and 1.86 µM (active)
same,activity,[5],-81.3%
same,Potency,[6],24.1 µM (active)
same,activity,[7],-73.4%
same,activity,[8],-80.2%
Cc1nc2c(-c3cnc(N)nc3)nc(N3CCOCC3)nc2n1C(C)C,Potency,[1],12 µM (active)
same,Potency,[2],72.8 nM (active) and 132 nM (active)
same,Potency,[3],72.8 nM (active) and 132 nM (active)
O=C(O)CCC(=O)C(=O)O,Potency,[1],inactive
O=C(C1CC1)N1CC[C@@H](Cc2n[nH]c(=O)n2-c2ccc(-c3ccc4occc4c3)cc2)C1,Potency,[4],6.74 µM (active)
same,Potency,[1],6.74 µM (active)
same,Potency,[2],inactive and 16.6 µM (active)
same,Potency,[3],inactive and 18.6 µM (active)
O=C(Nc1ccc(Br)cc1)c1cc(Br)c(Br)s1,Potency,[1],21.3 µM (active)
CC(C)(C)c1cc(CN2CCN(CC(O)c3ccc(Cl)cc3)CC2)cc(C(C)(C)C)c1O (stereo not drawn),Potency,[1],8.49 µM (active)
COC(=O)CCC(=O)CN,Potency,[1],inactive
OCC(S)CS (stereo not drawn),Potency,[1],2.68 µM (active)
C[C@@H]1[C@H](O)[C@@H](C)/C=C/C=C\C=C\C=C\C=C\C=C\C=C\[C@H](O[C@@H]2O[C@H](C)[C@@H](O)[C@H](N)[C@@H]2O)C[C@@H]2O[C@](O)(C[C@@H](O)C[C@@H](O)[C@H](O)CC[C@@H](O)C[C@@H](O)CC(=O)O[C@H]1C)C[C@H](O)[C@H]2C(=O)O (stereo in doubt),Potency,[1],inactive
CC[C@@H](c1ccc(F)c(F)c1)n1c(C(=O)OC)c(-c2ccno2)[nH]c1=S,Potency,[1],0.756 µM (active)
same,Potency,[9],inactive
Clc1cc(Cl)c(OCC#CI)cc1Cl,Potency,[1],6.01 µM (active)
O=C(NC[C@H](O)CN1CCc2ccccc2C1)c1cc(NC2COC2)ncn1,Potency,[4],inactive
same,Potency,[1],inactive
same,Potency,[2],inactive
CC(=O)OCC(=O)[C@@]12OC3(CCCC3)O[C@@H]1C[C@H]1[C@@H]3CCC4=CC(=O)C=C[C@]4(C)[C@@]3(F)[C@@H](O)C[C@@]12C,Potency,[1],13.5 µM (active)
COc1cccc2c1CCC[C@H]2CN(C)CCc1ccc2ccoc2c1,Potency,[1],0.425 µM (active)
O=C(O)c1cc(=O)c2c3nc4ccccc4oc-3cc(=O)c2[nH]1,Potency,[1],26.8 µM (active)
O=C(O)C[C@@H](NC(=O)c1cc(-c2ccc(-c3ccncc3)cc2)cs1)c1ccccc1,Potency,[1],26.8 µM (active)
same,Potency,[2],inactive
same,Potency,[3],inactive
CNC1CCN(C(Cc2cccc(-c3ccncc3)c2)C(=O)c2sc3c(F)ccc(F)c3c2Cl)CC1 (stereo not drawn),Potency,[4],0.12 µM (active)
same,Potency,[1],10.7 µM (active)
same,activity,[5],-12.3%
same,Potency,[6],48.2 µM (active)
same,activity,[7],-78%
same,activity,[8],-11.9%
